Source: PubChem BioAssay (National Center for Advancing Translational Sciences (NCATS))
L3MBTL1 block = L3MBTL1 (human) inhibition. Q9Y468. AlphaScreen L3MBTL1–H3K9me1 peptide binding. Potency, µM (highest dose often 57.1 µM), usual class: inhibitors. 230,000 tested, 0.66% active. AID 485360; note: nearly all actives have a fitted effect of over 60% in size
Target sequence (Q9Y468 whole entry, looked up): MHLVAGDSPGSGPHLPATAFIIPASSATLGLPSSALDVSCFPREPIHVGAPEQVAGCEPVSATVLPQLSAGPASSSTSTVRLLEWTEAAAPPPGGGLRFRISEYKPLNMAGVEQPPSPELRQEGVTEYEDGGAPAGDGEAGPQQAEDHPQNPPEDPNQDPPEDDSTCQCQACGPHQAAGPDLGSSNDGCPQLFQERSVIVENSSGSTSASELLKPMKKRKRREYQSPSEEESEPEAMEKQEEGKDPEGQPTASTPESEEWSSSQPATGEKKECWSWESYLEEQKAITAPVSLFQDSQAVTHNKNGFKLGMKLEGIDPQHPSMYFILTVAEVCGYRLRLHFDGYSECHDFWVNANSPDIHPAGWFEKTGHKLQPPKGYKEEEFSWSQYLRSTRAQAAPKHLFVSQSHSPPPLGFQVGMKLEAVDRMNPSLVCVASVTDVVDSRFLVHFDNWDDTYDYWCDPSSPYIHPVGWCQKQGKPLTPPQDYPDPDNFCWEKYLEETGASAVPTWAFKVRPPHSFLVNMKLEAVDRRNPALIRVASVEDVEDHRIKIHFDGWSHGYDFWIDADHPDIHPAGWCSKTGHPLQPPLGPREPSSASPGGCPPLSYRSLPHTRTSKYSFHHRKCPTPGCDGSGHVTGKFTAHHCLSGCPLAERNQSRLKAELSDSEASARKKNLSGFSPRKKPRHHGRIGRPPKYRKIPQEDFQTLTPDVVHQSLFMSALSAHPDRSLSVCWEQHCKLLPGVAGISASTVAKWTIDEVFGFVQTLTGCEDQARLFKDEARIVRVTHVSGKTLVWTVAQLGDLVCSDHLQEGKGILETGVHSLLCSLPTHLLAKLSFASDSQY
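AlphaScreen assay: L3MBTL1 (50 nM final) was preincubated 30 min at room temperature with biotinylated H3(1-15)K9me1 peptide (75 nM final), then 30 min with library compounds; streptavidin donor and nickel chelate acceptor beads (10 ug/mL final) added, 30 min dark.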
JMJD2A Tudor inh = blocks the human JMJD2A Tudor domain. O75164. AlphaScreen JMJD2A-Tudor / H3K4me3 peptide binding. Potency, µM (series often up to 114 µM), usual class: inhibitors. 390,000 tested, 4.4% active. AID 504339; note: nearly all actives have a fitted effect of over 50% in size
BAZ2B inh = inhibitors of human BAZ2B bromodomain | Q9UIF8 | AlphaScreen BAZ2B-H3K14Ac peptide displacement | Potency, µM (top dose mostly 114 µM), actives largely listed as inhibitors | 360,000 tested, 4.4% active | AID 504333; note: nearly all actives have a fitted effect of over 60% in size
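BAZ2B (50 nM) with biotin-H3(5-23)K14Ac peptide (50 nM) in PBS pH 7.4, 0.01% Tween-20, preformed 30 min, then compound 30 min at room temperature; top concentration 110uM. AlphaScreen streptavidin donor/nickel chelate acceptor beads (10 ug/mL final), 20 min dark, signal read.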
HP1b binding inh = blocks HP1-beta chromodomain binding to methylated histone tails; P83916; AlphaScreen HP1-beta / biotin-H3K9me3 peptide binding; Potency, µM (doses to about 114 µM), usual class: inhibitors; 390,000 tested, 0.56% active; AID 540317; note: nearly all actives have a fitted effect of over 70% in size
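Compound inhibition of the preformed complex between 50 nM HP1-beta and 50 nM biotinylated H3K9me3 peptide was read by AlphaScreen. Buffer was PBS pH 7.4 with 0.01% Tween-20. Incubations ran 30 min at room temperature, with 10 ug/mL donor/acceptor beads.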
G9a inh = G9a (human) methyltransferase inhibition; Q96KQ7; G9a H3K9 monomethylation, AlphaScreen, 2 h; Potency, µM (titrated, usually from 102 µM), most hits filed as inhibitors; 350,000 tested, 8.8% active; AID 504332; note: nearly all actives have a fitted effect of over 75% in size
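Readings reflect AlphaScreen signal from monomethyl-H3K9 antibody detection. HMT at 20 nM; substrate b-H3K9 500 nM; cofactor SAM 20 uM; 2 h RT reaction; compounds tested as titrations in qHTS with 15 min preincubation.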
Numbers stand for hits; - = inactive; ? = inconclusive; . = no result shown; ! = a repeat was not active; [ ] = another dose, or the depositor's remark. Only some compounds are listed: those with a hit (about 11% of all), similar ones and a draw of the others. Calls come from the whole dose curve; as a rule, active = well fitted inhibition curve with a large enough effect; inconclusive = small, poorly fitted or top-dose-only effect; inactive = no such curve, though single readings can be large or run the other way.

SMILES | L3MBTL1 block | JMJD2A Tudor inh | BAZ2B inh | HP1b binding inh | G9a inh
COc1cccc(Cn2c(=O)c(C)nc3cnc(N(C)C)nc32)c1 | . | . | . | . | -[0.501 µM]
C=CCOc1ccc(CN(C)CC(O)COc2cccc3ccccc23)cc1 (stereo not given) | . | 0.708µM | 50.1µM | 35.5µM | 39.8µM
C=CCn1c(CNC(=O)c2ccco2)nnc1SCC(=O)N1c2ccccc2Sc2ccccc21 | . | - | 79.4µM | - | ?
CC(=O)Nc1ccc(S(=O)(=O)Nc2nc3ccccc3nc2N2CCCC2)cc1 | - | - | - | - | -
COc1ccc(S(=O)(=O)Nc2cc(C)c(O)cc2C(C)C)cc1 | - | - | - | - | 25.1µM
CC[C@@H](C)[C@@H](C(=O)Nc1ccc(C)cc1)N1Cc2ccccc2C1=O | . | - | - | - | -
CCCCC(=O)NC(c1ccc(N(C)C)cc1)c1ccc2cccnc2c1O (stereo not given) | ? | 18µM | 20µM | ? | 40µM
O=C1C(=Cc2cccn2-c2ccc(O)cc2)C(=O)c2ccccc21 | - | - | ? | - | .
CC(=O)Nc1ccc(NC2=C/C(=N/S(=O)(=O)c3cccs3)c3ccccc3C2=O)cc1 | ? | 50µM | 3.5µM | 50µM | 45µM
O=C(c1ccco1)N1CCN(C(=O)c2ccc(Cn3cc(Br)cn3)o2)CC1 | . | - | - | - | 50.1µM
COc1ccc(OC)c(C(=O)C(=O)c2cc(OC)ccc2OC)c1 | . | - | . | - | .
Cc1c(O)ccc(NS(=O)(=O)c2ccccc2)c1C | - | -[11.4 µM] | - | - | -
O=C(Nc1ccccc1C(=O)Nc1ccccc1C(=O)O)c1ccccc1 | . | - | - | - | -
COC(=O)c1nc(NC(=O)c2cc(OC)c(OC)c(OC)c2)n[nH]1 | . | - | ? | - | 11.2µM
COc1ccc2c(c1)[n+](=O)c(C(C)=O)c(C)n2[O-] | . | -[11.4 µM] | - | ? | 28µM
CC(=O)Nc1ccc(S(=O)(=O)Nc2cc([N+](=O)[O-])ccc2C)cc1 | - | 10µM | - | ? | ?
COc1ccc2[nH]c(=O)c(C(c3nnnn3CC3CCCO3)N3CCc4ccccc4C3)cc2c1 (stereo not given) | - | - | - | - | ?
O=C(c1ccc2c(c1)OCCO2)N(Cc1cccnc1)c1nc2c(F)cccc2s1 | . | - | - | - | -
O=C(CSc1n[nH]c(-c2ccccn2)n1)Nc1ccc(Cl)cc1 | . | 10µM | 5.01µM | - | -
COc1ccc(NC(=O)CN2C(=O)/C(=C3\SC(=S)N(CCC(=O)O)C3=O)c3ccccc32)cc1 | . | ? | - | - | -
CC1CC(C)CN(CCOc2cccc(Cl)c2Cl)C1 (stereo not given) | - | 79µM | ? | ? | 13µM
O=C(CN1CCN(Cc2ccc3c(c2)OCO3)CC1)N1CCc2[nH]c3ccc(F)cc3c2C1 | - | ? | ? | - | ?
CCC(=O)Nc1ccc2nc(SCc3ccccc3)sc2c1 | . | - | - | - | -
O=C(O)CCN1c2ccccc2Sc2ccccc21 | - | - | ? | - | -[12.7 µM]
Cc1ccc(-n2nc(C)c3c(C)c(CCC(=O)Nc4ccc(CN5CCCC5)cc4)c(C)nc32)cc1 | . | ? | - | - | 50.1µM
SMILES | L3MBTL1 block | JMJD2A Tudor inh | BAZ2B inh | HP1b binding inh | G9a inh
CC(C)(C)c1ccc(NC(=O)CSc2n[nH]c(=O)n2C2CC2)cc1 | - | - | . | - | .
CC(=O)O[C@@]1(C(C)=O)CCC2C3C=C(C)C4=CC(=O)CCC4(C)C3CCC21C (stereo not given in full) | . | . | . | . | -[2.33 µM]
C[C@@](Cc1ccc(O)c(O)c1)(NN)C(=O)O | - | 79.4µM | - | ? | 3.16µM!
CSc1ccccc1NC(=S)N/N=C/c1cccn1Cc1ccc(F)cc1 | . | 35.5µM | 28.2µM | - | 31.6µM
CC(=O)Nc1ccc(S(=O)(=O)Nc2cccc(-n3c(C)nc4ccccc4c3=O)c2)cc1 | - | - | - | - | -[0.501 µM]
C=CCc1ccc(OCCN2CCc3ccccc3C2)c(OC)c1 | - | ? | 50µM | ? | 10µM
Cn1cccc1/C=N/n1c(-c2ccco2)n[nH]c1=S | ? | 20µM | ? | - | .
Fc1ccc(CN2CCN(c3ncccn3)CC2)c(F)c1 | - | 18µM | - | - | .
COC(=O)CCC(=O)Nc1ccc(N=Nc2ccccc2)cc1 | - | ? | 40µM | - | 10µM
Cc1ccc(S(=O)(=O)c2cn(CC(=O)Nc3ccccc3)c3cc4c(cc3c2=O)OCO4)cc1 | . | - | - | - | -
COCCSc1nnc(NS(=O)(=O)c2ccc(F)cc2)s1 | - | - | - | - | 31.6µM
O=C(COC(=O)c1ccc(Br)o1)Nc1ccc(N2CCOCC2)cc1 | - | - | - | - | 22.4µM
COc1cc2ccccc2cc1C(=O)NC(=S)Nc1ccc(C(=O)O)cc1 | . | 50µM | 50µM | - | ?
CCO/C(C)=N/n1c2nc3ccccc3nc2c2c(=O)n(C3CCCC3)c(C)nc21 | - | - | - | - | 56.2µM
CCOc1ccc(-n2nc(CO)c(C(=O)NCc3ccccn3)n2)cc1 | . | - | - | - | -
O=[N+]([O-])c1ccc(O)c(C=NNc2ccc(S(=O)(=O)O)cc2)c1 | . | 79.4µM | . | - | .
NC(=O)c1ccsc1NC(=O)c1ccc(N2CCCC2=O)cc1 | . | - | - | - | 44.7µM
O=S(=O)(c1cccc(Cl)c1Cl)N1CCCCC1 | - | - | - | - | -
O=C(CSc1cn(CC(=O)N2CCCCC2)c2ccccc12)NCc1ccc(F)cc1 | . | - | ? | - | -
O=c1c2[nH]c3ccsc3c2cnn1Cc1ccccc1F | . | - | . | . | .
FC(F)Oc1ccc(/C=N/N2CCCCC2)c(OC(F)F)c1 | - | . | ? | . | 56.2µM
CCOc1ccc(CCNC(=O)CCc2cn(Cc3ccc(C)cc3)c3ccccc23)cc1 | . | - | ? | - | -
Cc1cc(C(=O)N/N=C/c2cc(Br)cc([N+](=O)[O-])c2O)c2ccccc2n1 | ? | ? | 50.1µM | ? | ?
CCOc1ccc(C(C)=O)cc1N1C(=O)C2C(C1=O)C1C=CC2C12CC2 (stereo not given) | - | - | 50.1µM | - | -
COc1ccccc1-n1c(CNC(=O)COc2ccccc2)n[nH]c1=S | . | 7.1µM | - | - | ?
SMILES | L3MBTL1 block | JMJD2A Tudor inh | BAZ2B inh | HP1b binding inh | G9a inh
Cc1cccc(N2CCN(S(=O)(=O)c3cccc4nonc34)CC2)c1C | ? | ? | ? | - | 20µM
O=C(NCCN1CCOCC1)c1ccc([N+](=O)[O-])cc1[N+](=O)[O-] | - | - | - | - | -
O=C(Oc1cccc2cccnc12)c1ccccc1 | . | . | . | . | -
C/C=C/C=C/C(=O)[C@@H]1[C@@H]([C@]2(C)OC(=O)C(C)=C2O)[C@H]2/C(=C(O)/C=C/C=C/C)C(=O)[C@]1(C)C(=O)C2(C)O (stereo not given in full) | . | 45µM | 79µM | - | ?
Oc1ccc(-c2n[nH]c(=S)n2Cc2ccccc2)cc1 | - | 32µM | - | - | 1.1µM
COC(=O)c1cc2oc3ccccc3c2n1CC(=O)Nc1ccc(C)c(F)c1 | . | - | - | - | -
CCC(C(=O)O)C1CCC(C)C(C(C)C(O)C(C)C(=O)C(CC)C2OC3(C=CC(O)[C@@]4(CC[C@](C)(C5CC[C@@](O)(CC)C(C)O5)O4)O3)C(C)CC2C)O1 (stereo not given in full) | . | . | . | . | -[2.33 µM]
NC(=O)CC(NC(=O)Cc1ccc(Cl)cc1)c1ccc(NC2CCN(Cc3ccccc3)CC2)c([N+](=O)[O-])c1 (stereo not given) | - | - | ? | - | ?
CCc1ccc2[nH]c(=O)c(CN(CCCN3CCOCC3)C(=O)Nc3ccc(Cl)cc3)cc2c1 | - | - | - | - | -
O=C(O)CC(NNC(=O)c1ccccc1)C(=O)Nc1cccc([N+](=O)[O-])c1 (stereo not given) | . | ? | ? | - | 50µM
